The values below come from PubChem BioAssay (NCI).

Holding throughout (assay): NCI-60 one-dose screen, 48 h (100 = growth as untreated, 0 = no growth, -100 = all killed)
One experiment concerns K-562 leukemia. The note with it: 10 µM unless noted.
A further experiment deals with MALME-3M melanoma. The note with it: 10 µM unless noted.
A further experiment deals with RXF 393 renal. The conditions noted are these: 10 µM unless noted.
The next experiment concerns SF-295 CNS. The note with it: 10 µM unless noted.
In the next experiment the test system is UACC-257 melanoma. The conditions noted are these: 10 µM unless noted.
The subject of the next experiment is HCT-15 colon. The conditions noted are these: 10 µM.
In the next experiment the test system is UACC-62 melanoma. The note with it: 10 µM unless noted.
Another experiment deals with LOX IMVI melanoma. The conditions noted are these: 10 µM unless noted.
In another experiment the test system is TK-10 renal. The note with it: 10 µM unless noted.
The next experiment has as its system ACHN renal. The conditions noted are these: 10 µM unless noted.
A further experiment has as its system A498 renal. The note with it: 10 µM unless noted.
In a further experiment the test system is MOLT-4 leukemia. The conditions noted are these: 10 µM.
For the next experiment, the system named is OVCAR-8 ovarian. The note with it: 10 µM unless noted.
For a further experiment, the system named is OVCAR-4 ovarian. The conditions noted are these: 10 µM unless noted.
In the next experiment the test system is NCI/ADR-RES ovarian. The note with it: 10 µM unless noted.
A further experiment concerns T-47D breast. The note with it: 10 µM unless noted.
The next experiment has as its system BT-549 breast. The note with it: 10 µM.
A further experiment deals with HCC-2998 colon. The conditions noted are these: 10 µM unless noted.
The subject of another experiment is SK-MEL-2 melanoma. The conditions noted are these: 10 µM unless noted.
Another experiment deals with HL-60(TB) leukemia. The conditions noted are these: 10 µM unless noted.

SMILES strings stand for the structures. Compounds without any hit were thinned out: in the full panel of roughly 83,000, 20% have a hit.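 Each cell line was grown in a 96-well plate and treated with one concentration of compound for 48 hours. Values below 10 were considered active.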 Values without a mark were called inactive. The source made the active and inactive calls.

On to `CNC(C)Cc1ccccc1` (centres undefined) (tested in a mixture with another compound), for which the growth was 88.9% in the experiment with K-562 leukemia; 103% in the experiment on MALME-3M melanoma; 105% in the experiment with RXF 393 renal; 97.7% with SF-295 CNS; 109% with UACC-257 melanoma; 101% in the experiment with HCT-15 colon. The growth in the experiment on UACC-62 melanoma was 107%; in the experiment with LOX IMVI melanoma, 98.7%; with TK-10 renal, 92.8%; in the experiment on ACHN renal, 95.7%; in the experiment on A498 renal, 92.5%; in the experiment on MOLT-4 leukemia, 90.6%. Also, the growth in the experiment on OVCAR-8 ovarian was 113%; in the experiment with OVCAR-4 ovarian, 104%; in the experiment on NCI/ADR-RES ovarian it was 104%; in the experiment with T-47D breast it was 90.5%; in the experiment on BT-549 breast, 109%; in the experiment on HCC-2998 colon, 101%.

Regarding `Fc1ccc(C2=NN(c3ccccc3)C(c3sc(N(CCCl)CCCl)nc3Cl)C2)cc1` (centres undefined), the growth with K-562 leukemia is 69.8%; with MALME-3M melanoma, 102%; with RXF 393 renal it was 102%; with SF-295 CNS it was 85.5%; with UACC-257 melanoma, 86.7%; in the experiment with HCT-15 colon, 94.3%. The growth in the experiment on UACC-62 melanoma was 59.8%; in the experiment on LOX IMVI melanoma, 83.2%; with SK-MEL-2 melanoma, 84.5%; in the experiment with TK-10 renal it was 117%; with ACHN renal it was 79.4%; in the experiment with A498 renal, 92.4%. For the same molecule, the growth in the experiment with HL-60(TB) leukemia was 103%; in the experiment on MOLT-4 leukemia, 65.4%; in the experiment on OVCAR-8 ovarian it was 87.5%; in the experiment with OVCAR-4 ovarian, 78.8%; in the experiment on NCI/ADR-RES ovarian, 92.3%; with T-47D breast it was 61.5%. Besides, the growth in the experiment on BT-549 breast is 99.5%; in the experiment on HCC-2998 colon it was 103%.

As for `ClCCN(CCCl)c1nc(Cl)c(C2CC(c3ccc(Cl)cc3)=NN2c2cc(Cl)cc(Cl)c2)s1` (centres undefined), the growth was 91.7% with K-562 leukemia; 107% in the experiment with MALME-3M melanoma; 119% in the experiment on RXF 393 renal; 101% in the experiment with SF-295 CNS; 94.4% with UACC-257 melanoma; 105% with HCT-15 colon. Moreover, the growth in the experiment with UACC-62 melanoma is 82.7%; in the experiment with LOX IMVI melanoma, 106%; with SK-MEL-2 melanoma it was 96.3%; in the experiment on TK-10 renal it was 109%; with ACHN renal it was 106%; with A498 renal, 101%. The growth with HL-60(TB) leukemia is 104%; in the experiment on MOLT-4 leukemia it was 95%; in the experiment with OVCAR-8 ovarian, 99.1%; in the experiment with OVCAR-4 ovarian, 99.7%; in the experiment with NCI/ADR-RES ovarian it was 114%; in the experiment with T-47D breast it was 98.8%. For the same molecule, the results for the growth with BT-549 breast and with HCC-2998 colon were 103% and 109%, respectively.

As to `O=C1NC(=O)C(Cc2ccccc2)(Cc2ccccc2)C(=O)N1`, the growth in the experiment on K-562 leukemia was 86.7%; with RXF 393 renal, 113%; in the experiment on SF-295 CNS, 105%; with UACC-257 melanoma, 108%; in the experiment with HCT-15 colon, 108%; in the experiment with UACC-62 melanoma it was 95.1%. Also, the growth is 90.4% in the experiment with LOX IMVI melanoma; 104% in the experiment on SK-MEL-2 melanoma; 99.5% in the experiment with TK-10 renal; 114% with ACHN renal; 104% with A498 renal; 89.4% in the experiment with HL-60(TB) leukemia. Besides, the growth is 100% in the experiment with MOLT-4 leukemia; 106% in the experiment on OVCAR-8 ovarian; 95.7% in the experiment with OVCAR-4 ovarian; 113% in the experiment with NCI/ADR-RES ovarian; 118% with BT-549 breast; 104% in the experiment with HCC-2998 colon.

As for `COc1cc(/C=C\c2cc(OC)c(OC)c(OC)c2)cc(N/C=C\C(=O)c2ccc(OC(F)(F)F)cc2)c1OC`, the growth with K-562 leukemia is 4.67% (active); in the experiment on SF-295 CNS, 9.29% (active); with UACC-257 melanoma, 51.1%; in the experiment on HCT-15 colon it was 9.36% (active); with LOX IMVI melanoma it was 33.4%; in the experiment with SK-MEL-2 melanoma, -13.4% (active). Further, the growth in the experiment on ACHN renal was 43%; in the experiment on A498 renal, -1.24% (active); in the experiment on HL-60(TB) leukemia, 11%; with MOLT-4 leukemia, 34.6%; in the experiment with OVCAR-8 ovarian, 30%; in the experiment with OVCAR-4 ovarian, 57.4%. Moreover, the figures for the growth in the experiment on NCI/ADR-RES ovarian, in the experiment with T-47D breast and with BT-549 breast were 5.87% (active), 37.9% and 44.8%, respectively.

`CCCCCCCC(=O)OCC/C=C/C1OC1C1OC(=O)/C=C\C=C\c2nc(oc2C)/C=C(/C)CCC2OC2C1OC(=O)NC(C)=O` (centres undefined): the growth is -12.4% (active) with MALME-3M melanoma; -58.3% (active) in the experiment with RXF 393 renal; -37.6% (active) with SF-295 CNS; 5.16% (active) in the experiment on UACC-257 melanoma; -5.6% (active) in the experiment on HCT-15 colon; -49.6% (active) with UACC-62 melanoma. The growth in the experiment with LOX IMVI melanoma is -21.6% (active); in the experiment with SK-MEL-2 melanoma it was -44.5% (active); with TK-10 renal, 1.86% (active); with ACHN renal, -16.8% (active); in the experiment on A498 renal it was -82.5% (active); in the experiment on OVCAR-8 ovarian, -79.1% (active). The growth with OVCAR-4 ovarian was 8.12% (active); in the experiment on NCI/ADR-RES ovarian it was -33.8% (active); in the experiment on T-47D breast it was -42.6% (active); with BT-549 breast, -2.38% (active); in the experiment on HCC-2998 colon, -92.8% (active).

`CC1(C)CC2(CC(C)(C)c3cc(O)c(O)cc32)c2cc(O)c(O)cc21`: the growth is 101% in the experiment on MALME-3M melanoma; 85.8% with RXF 393 renal; 96.1% in the experiment with SF-295 CNS; 109% with UACC-257 melanoma; 89.5% with HCT-15 colon; 83.3% in the experiment on UACC-62 melanoma. Also, the growth with LOX IMVI melanoma is 94.8%; with SK-MEL-2 melanoma, 110%; in the experiment with TK-10 renal, 117%; in the experiment on ACHN renal it was 96.1%; with A498 renal, 99.4%; with HL-60(TB) leukemia it was 104%. Besides, the growth in the experiment with MOLT-4 leukemia is 71.6%; in the experiment with OVCAR-8 ovarian, 97.3%; in the experiment on OVCAR-4 ovarian, 82%; in the experiment with NCI/ADR-RES ovarian, 103%; in the experiment with T-47D breast, 104%; in the experiment with BT-549 breast it was 111%. In addition, the growth in the experiment on HCC-2998 colon was 102%.

With `CCC1([N+](=O)[O-])COP(=O)(NCc2cccnc2)OC1` (centres undefined), the growth in the experiment with K-562 leukemia was 106%; in the experiment on RXF 393 renal it was 106%; in the experiment on SF-295 CNS it was 104%; in the experiment on UACC-257 melanoma it was 113%; in the experiment on HCT-15 colon, 104%; with UACC-62 melanoma it was 105%. Further, the growth was 102% in the experiment on LOX IMVI melanoma; 111% with SK-MEL-2 melanoma; 109% in the experiment with TK-10 renal; 113% with ACHN renal; 94.3% in the experiment with A498 renal; 107% in the experiment on HL-60(TB) leukemia. Further, the growth in the experiment on MOLT-4 leukemia was 111%; in the experiment on OVCAR-8 ovarian, 108%; in the experiment with OVCAR-4 ovarian, 112%; in the experiment with NCI/ADR-RES ovarian, 112%; with BT-549 breast, 114%; in the experiment on HCC-2998 colon, 115%.

For the molecule `CC[C@H](C)[C@H](NC(=O)Nc1ccccc1)C(=O)N(C)[C@H](C[C@@H](OC(C)=O)c1nc(C(=O)N[C@@H](Cc2ccccc2)C[C@H](C)C(=O)OC)cs1)C(C)C`, the growth in the experiment with K-562 leukemia is 15.7%; in the experiment with MALME-3M melanoma, 41.4%; with RXF 393 renal, 0.067% (active); with SF-295 CNS, 4.42% (active); in the experiment on UACC-257 melanoma, 60.6%; in the experiment on HCT-15 colon it was 9.43% (active). The growth was 15.1% in the experiment with UACC-62 melanoma; 23.9% in the experiment on LOX IMVI melanoma; -15% (active) in the experiment on SK-MEL-2 melanoma; 25.1% with ACHN renal; -15.6% (active) with A498 renal; -17.2% (active) with HL-60(TB) leukemia. In addition, the growth in the experiment on MOLT-4 leukemia was 15.7%; with OVCAR-8 ovarian, 14.6%; with OVCAR-4 ovarian, 31.5%; in the experiment on NCI/ADR-RES ovarian it was 59.1%; in the experiment with T-47D breast it was 61.6%; in the experiment on BT-549 breast it was 2.56% (active). In addition, the growth in the experiment with HCC-2998 colon was 18.7%.
